# According to PubChem BioAssay (NCATS):
# A number with no mark means an inactive call. Records with an inconclusive call do not appear. Where a call stands in place of a potency, no number is given. The source made the active and inactive calls. Unless noted, calls come from the whole dose curve; as a rule, active = well fitted curve in the direction sought with a large enough effect; inconclusive = small, poorly fitted or top-dose-only effect, or another doubt; inactive = no such curve, though single readings can be large; an effect the other way counts as inactive or inconclusive.
# Assays:
# [1] = Cellular Toxicity (caspase-3) Renal Proximal Tubule (AID 667);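 note: cells exposed to compound for 16 hours at 37 °C before detection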
# Procedure, shortened: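 Caspase-Glo 3/7 read-out, rat primary kidney proximal tubule cells. Compound exposure 16 h, 37 °C; detection after 1 h at RT. Activity scaled to DMSO and 10 uM staurosporine.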
# [2] = target: Cytochrome P450 3A4 (Homo sapiens) (UniProt P08684); test: qHTS Assay for Inhibitors and Substrates of Cytochrome P450 3A4 (AID 884); note: nearly all actives have a fitted effect of over 50% in size; note: potency is the fitted concentration of half-maximal effect
# Procedure, shortened: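 Luminescent readout of luciferin produced by CYP3A4 (20 nM) dealkylation of Luciferin-PPXE, 25 uM (its KM). NADPH-driven reaction ran 60 min at RT after 10 min compound preincubation; data scaled to 57 uM ketoconazole as 100% inhibition.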
# [3] = Cell Viability - LYMP2-001 (AID 921);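 note: cells exposed to compound for 24 h at 37 °C; nearly all actives have a fitted effect of over 70% in size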; note: potency is the fitted concentration of half-maximal effect
# Procedure, shortened: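 A lymphoblastoid cell line of human origin was treated with library compounds across a concentration series for 24 hours, and viable cell number was estimated from ATP-driven luciferase light output. Hill modeling gave AC50.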
# [4] = MultiTox-Fluor Cytotoxicity Assay - LYMP1-001 - Dead Cells (AID 946)
# Procedure, shortened: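 AC50 from Hill fit of concentration-response; data normalized to DMSO (basal) and 15 uM tetraoctylammonium bromide (100%). LYMP1-001 lymphoblastoid cells, 2500/well, 16 hr compound at 37 C; dead-cell protease fluorescence, Ex/Em 485/520.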
# [5] = MultiTox-Fluor Cytotoxicity Assay - LYMP1-001 - Live Cells (AID 947); note: potency is the fitted concentration of half-maximal effect
# [6] = Cell Viability - LYMP1-002 - Assay at 16 hr (AID 948); note: potency is the fitted concentration of half-maximal effect
# Procedure, shortened: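 In this qHTS, lymphoblastoid LYMP1-002 cells (human) receive compounds for 16 hr at 37 C. Viability is taken from CellTiter-Glo ATP luminescence, and AC50 derives from standard Hill fits.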
# [7] = MultiTox-Fluor Cytotoxicity Assay - LYMP1-002 - Live Cells (AID 955);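 note: cells exposed to compound for 16 hours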; note: potency is the fitted concentration of half-maximal effect
# Procedure, shortened: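 LYMP1-002 lymphoblastoid cells; 2500 cells/well; 16 hr compound exposure, 37 C; MultiTox-Fluor reagent 60 min RT; live-cell fluorescence Ex/Em=405/510; qHTS concentration-response, Hill-equation AC50; tetraoctylammonium bromide positive control.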
# [8] = target: Guanine nucleotide-binding protein G(i) subunit alpha-1 (Homo sapiens) (UniProt P63096); test: qHTS Assay for Inhibitors of RGS12 GoLoco Motif Activity (Green Fluorophore) (AID 879);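 note: negative values mean loss of peptide binding seen as reduced polarization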
# Procedure, shortened: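 A drop in FITC polarization marked displacement of the FITC-tagged RGS12 GoLoco peptide (10 nM) from Gαi1 (50 nM). Compounds were incubated 10 min at room temperature in Tris pH 7.5 buffer containing 150 mM NaCl, 0.1 mM GDP and 0.05% NP40; unlabeled peptide titration served as control.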
# [9] = target: Cytochrome P450 2C9 (Homo sapiens) (UniProt P11712); test: qHTS Assay for Inhibitors and Substrates of Cytochrome P450 2C9 (AID 883); note: potency is the fitted concentration of half-maximal effect; nearly all actives have a fitted effect of over 60% in size
# Procedure, shortened: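 Inhibition of CYP2C9 is scored as loss of luminescence, with 57uM sulphaphenazole defining 100% inhibition. Substrate Luciferin-H is used at 100uM, equal to its KM; enzyme at 10nM in 25mM KPO4, 60 min at 37C with NADPH regeneration.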
# [10] = target: Cytochrome P450 3A4 (Homo sapiens) (UniProt P08684); test: qHTS Assay for Activators of Cytochrome P450 3A4 (AID 885); note: nearly all actives have a fitted effect of over 65% in size
# Procedure, shortened: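 CYP3A4 activity: Luciferin-PPXE O-dealkylation, 25uM substrate, 200mM KPO4, RT throughout. Read-out is luciferase luminescence; higher values reflect activation.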
# [11] = target: Cytochrome P450 2C19 (Homo sapiens) (UniProt P33261); test: qHTS Assay for Inhibitors and Substrates of Cytochrome P450 2C19 (AID 899); note: nearly all actives have a fitted effect of over 60% in size; note: potency is the fitted concentration of half-maximal effect
# Procedure, shortened: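 5nM enzyme + 10uM Luciferin-H EGE (=KM), 50mM KPO4; cpd pin-transferred, 10 min 37C; NADPH regen, 60 min 37C; stopped w/ luciferin detection reagent, 20 min; luminescence. Normalized to 57uM ketoconazole (AC100).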
# [12] = target: Muscarinic acetylcholine receptor M1 (Rattus norvegicus) (UniProt P08482); test: qHTS Assay for Antagonists of Acetylcholine Muscarinic M1 Receptor: Measurement of IP-One Response (AID 944); note: nearly all actives have a fitted effect of over 75% in size; note: potency is the fitted concentration of half-maximal effect
# Procedure, shortened: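 Read-out: HTRF competition between d2-IP1 and Eu-cryptate anti-IP1 antibody, emission 620 and 665 nm. Stimulus was carbachol, EC80 (200 nM), for 30 min in M1-CHO cells (rat receptor), after 10 min compound pre-treatment.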
# [13] = target: Pyruvate kinase (Leishmania mexicana) (UniProt Q27686); test: qHTS Validation Assay for Inhibitors of Leishmania Mexicana Pyruvate Kinase (AID 945)
# Procedure, shortened: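 An endpoint luciferase assay: 0.2 nM LmPYK E451W turns over 0.5 mM PEP with 0.1 mM ADP for 1 h at room temperature, pH 7.2, before PKLight addition. Values are normalized to DMSO-only wells.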
# [14] = target: Pyruvate kinase PKM (Homo sapiens) (UniProt P14618); test: qHTS Assay for Activators of Human Muscle Pyruvate Kinase (AID 954; active = well fitted curve in the direction sought with a large enough effect, not every such curve was filed as active)
# Procedure, shortened: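 A coupled luminescent readout tracked ATP made from ADP by purified PKM2. Final conditions included 0.1 nM enzyme, PEP and ADP at 0.5 and 0.1 mM, pH 7.2 imidazole buffer with BSA, and a one-hour room-temperature reaction.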
# [15] = Confirmation and Secondary Assay for Modulators of Hemoglobin Beta Chain Splicing at IVS2 654 locus (AID 910);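 note: HeLa cells stably carrying EGFP split by mutant beta-globin IVS2-654 intron; per-well total GFP intensity by laser scanning cytometry after 2-day treatment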
# Procedure, shortened: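 Readout: per-well total peak green fluorescence (488 nm ex, 500–520 nm em) from objects 5–250 µm, reflecting correct splicing of an EGFP-654 reporter. Compounds were applied for 2 days at 37 °C to overnight-plated HeLa EGFP-654 cells; controls were DMSO and 500 nM IVS2-654 PNA.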
# [16] = Confirmation and Secondary Assay for Modulators of Hemoglobin Beta Chain Splicing at IVS2 705 locus (AID 930);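 note: HeLa cells stably expressing the EGFP-705 splicing reporter; GFP fluorescence per well restored by corrected splicing of the IVS2-705 intron in EGFP; series mostly up to about 46 µM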
# Procedure, shortened: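 Per-well GFP, captured at 1 x 8 µm resolution with 488 nm excitation, served as the read-out for HeLa EGFP-705 cells incubated 2 days with test compound versus DMSO.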
# [17] = qHTS Assay for Identification of Small Molecule Antagonists for NFkB Signaling Pathway (AID 895; active = well fitted inhibition curve with a large enough effect in the signal ratio, with a control signal flat, not every such curve was filed as active; the % refers to the signal ratio; note: potency is the fitted concentration of half-maximal effect)
# Procedure, shortened: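 Beta-lactamase reporter read-out (460 and 530 nm emission ratio, 405 nm excitation, 2 hrs substrate loading RT) after 5 hr stimulation with 10 pM TNF alpha in compound-treated NFkB-bla ME-180 cells in low-serum medium.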
# [18] = qHTS Assay for Identification of Small Molecule Antagonists for Thrombopoietin (TPO) Signaling Pathway (AID 918); conditions: TPO-dependent cell signaling reporter, antagonist mode; note: potency is the fitted concentration of half-maximal effect; nearly all actives have a fitted effect of over 60% in size
# Procedure, shortened: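 Luminescence read-out: GPIIb-promoter luciferase in Ba/F3 cells carrying human TPO receptor. Compounds added with 26 pM TPO (EC50), 24 hrs, 37 C, 5% CO2; cells deprived of IL-3 overnight beforehand. Inhibition of signal scored.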
# [19] = target: Cytochrome P450 2D6 (Homo sapiens) (UniProt P10635); test: qHTS Assay for Inhibitors and Substrates of Cytochrome P450 2D6 (AID 891); note: potency is the fitted concentration of half-maximal effect; nearly all actives have a fitted effect of over 60% in size
# Procedure, shortened: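 Luminescent read-out of luciferin formed by 5 nM human CYP2D6 demethylating 30 uM Luciferin-ME EGE (Km level) over 60 min at room temperature after NADPH regeneration addition. Data normalized to full inhibition by 1.43 uM quinidine.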
# [20] = qHTS Assay for Identification of Small Molecule Agonists for Hypoxia Response Element Signaling Pathway (AID 914; active = well fitted activation curve with a large enough effect in the signal ratio, with a control signal flat, not every such curve was filed as active; the % refers to the signal ratio); conditions: ME-180 (cervical carcinoma) HRE-bla reporter, beta-lactamase ratio, CoCl2, 17 h; hits give high values
# Procedure, shortened: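 In Opti-MEM containing 0.5% dialyzed FBS and 10 mM HEPES, ME-180 HRE-bla cells received a compound titration and EC50 CoCl2. They were incubated 17 hours, then CCF4-loaded 2.5 hours at room temperature before ratio reading.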
# Sequence of Muscarinic acetylcholine receptor M1 (Rattus norvegicus) (P08482 whole entry, looked up): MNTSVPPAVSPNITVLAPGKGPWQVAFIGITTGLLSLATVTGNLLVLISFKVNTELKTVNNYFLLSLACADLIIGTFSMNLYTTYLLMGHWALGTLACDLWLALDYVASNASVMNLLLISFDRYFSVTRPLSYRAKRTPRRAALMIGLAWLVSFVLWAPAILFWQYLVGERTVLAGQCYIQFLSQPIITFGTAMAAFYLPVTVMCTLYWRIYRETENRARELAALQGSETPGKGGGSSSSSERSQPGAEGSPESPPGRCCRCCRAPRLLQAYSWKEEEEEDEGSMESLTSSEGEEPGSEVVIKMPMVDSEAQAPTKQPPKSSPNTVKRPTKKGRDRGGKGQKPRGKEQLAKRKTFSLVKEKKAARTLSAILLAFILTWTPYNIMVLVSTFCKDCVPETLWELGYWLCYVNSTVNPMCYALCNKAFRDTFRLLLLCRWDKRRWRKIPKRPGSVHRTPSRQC
# Sequence of Cytochrome P450 2C19 (Homo sapiens) (P33261 whole entry, looked up): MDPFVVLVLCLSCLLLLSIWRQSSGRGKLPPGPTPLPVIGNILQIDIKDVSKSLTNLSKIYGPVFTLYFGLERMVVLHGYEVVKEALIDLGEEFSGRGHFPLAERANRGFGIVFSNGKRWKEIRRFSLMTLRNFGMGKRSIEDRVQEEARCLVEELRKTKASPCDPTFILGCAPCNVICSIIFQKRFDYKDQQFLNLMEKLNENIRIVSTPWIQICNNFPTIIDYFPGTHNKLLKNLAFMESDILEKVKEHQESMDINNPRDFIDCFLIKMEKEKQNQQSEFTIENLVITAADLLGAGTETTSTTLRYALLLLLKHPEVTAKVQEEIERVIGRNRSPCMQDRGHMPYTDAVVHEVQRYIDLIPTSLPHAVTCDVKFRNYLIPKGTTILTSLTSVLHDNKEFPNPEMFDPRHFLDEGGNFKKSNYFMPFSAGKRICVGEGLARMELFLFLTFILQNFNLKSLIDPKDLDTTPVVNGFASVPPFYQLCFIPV
# Sequence of Guanine nucleotide-binding protein G(i) subunit alpha-1 (Homo sapiens) (P63096 whole entry, looked up): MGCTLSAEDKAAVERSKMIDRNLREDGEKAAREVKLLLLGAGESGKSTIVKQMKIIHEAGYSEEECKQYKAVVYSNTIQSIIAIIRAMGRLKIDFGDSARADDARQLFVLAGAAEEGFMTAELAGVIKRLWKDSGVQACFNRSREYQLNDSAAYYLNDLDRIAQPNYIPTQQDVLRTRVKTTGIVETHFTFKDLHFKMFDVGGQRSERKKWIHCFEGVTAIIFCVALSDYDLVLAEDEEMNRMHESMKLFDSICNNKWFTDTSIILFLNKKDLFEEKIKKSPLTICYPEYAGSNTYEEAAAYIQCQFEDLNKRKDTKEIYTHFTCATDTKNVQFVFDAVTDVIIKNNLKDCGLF
# Sequence of Pyruvate kinase PKM (Homo sapiens) (P14618 whole entry, looked up): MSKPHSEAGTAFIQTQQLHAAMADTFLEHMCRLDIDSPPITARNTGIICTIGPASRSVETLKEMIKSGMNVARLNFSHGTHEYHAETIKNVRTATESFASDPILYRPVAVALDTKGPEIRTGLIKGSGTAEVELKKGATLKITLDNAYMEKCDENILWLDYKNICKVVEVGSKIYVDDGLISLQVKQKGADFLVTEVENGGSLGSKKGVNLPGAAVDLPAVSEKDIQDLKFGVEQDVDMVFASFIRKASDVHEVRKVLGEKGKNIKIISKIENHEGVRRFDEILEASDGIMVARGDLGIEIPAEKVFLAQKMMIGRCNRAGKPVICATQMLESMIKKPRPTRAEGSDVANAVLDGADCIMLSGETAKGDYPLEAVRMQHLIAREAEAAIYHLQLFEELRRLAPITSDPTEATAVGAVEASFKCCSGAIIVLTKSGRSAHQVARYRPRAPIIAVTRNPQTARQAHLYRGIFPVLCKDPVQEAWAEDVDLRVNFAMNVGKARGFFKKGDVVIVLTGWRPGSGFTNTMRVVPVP
# Sequence of Pyruvate kinase (Leishmania mexicana) (Q27686 2-499 E452W): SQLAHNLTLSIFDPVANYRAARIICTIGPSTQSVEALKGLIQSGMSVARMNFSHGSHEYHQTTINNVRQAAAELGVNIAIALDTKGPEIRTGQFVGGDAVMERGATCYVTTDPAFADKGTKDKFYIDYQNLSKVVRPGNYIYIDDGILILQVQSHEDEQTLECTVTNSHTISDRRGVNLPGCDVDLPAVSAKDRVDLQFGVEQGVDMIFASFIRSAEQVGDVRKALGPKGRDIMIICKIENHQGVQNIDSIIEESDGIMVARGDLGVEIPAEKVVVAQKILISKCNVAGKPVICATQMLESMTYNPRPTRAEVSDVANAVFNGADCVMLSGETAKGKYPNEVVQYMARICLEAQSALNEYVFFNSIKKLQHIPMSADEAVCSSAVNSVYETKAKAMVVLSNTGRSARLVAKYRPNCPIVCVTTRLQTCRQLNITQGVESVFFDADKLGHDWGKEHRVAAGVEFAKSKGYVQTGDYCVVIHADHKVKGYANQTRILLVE
# Sequence of Cytochrome P450 3A4 (Homo sapiens) (P08684 whole entry, looked up): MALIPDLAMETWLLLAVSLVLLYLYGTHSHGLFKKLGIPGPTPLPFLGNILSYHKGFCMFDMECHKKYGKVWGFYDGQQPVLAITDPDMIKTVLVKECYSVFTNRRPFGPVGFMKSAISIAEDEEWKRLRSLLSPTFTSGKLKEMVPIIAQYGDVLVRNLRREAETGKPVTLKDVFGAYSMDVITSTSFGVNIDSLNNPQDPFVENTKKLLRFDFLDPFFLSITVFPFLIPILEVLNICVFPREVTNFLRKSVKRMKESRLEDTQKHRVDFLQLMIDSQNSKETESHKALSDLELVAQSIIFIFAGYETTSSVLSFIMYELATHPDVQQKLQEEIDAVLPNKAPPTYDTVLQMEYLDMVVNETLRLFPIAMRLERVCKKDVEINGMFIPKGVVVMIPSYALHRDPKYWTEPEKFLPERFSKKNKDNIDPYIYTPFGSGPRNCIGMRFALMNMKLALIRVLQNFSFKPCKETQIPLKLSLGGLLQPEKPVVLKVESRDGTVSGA
# Sequence of Cytochrome P450 2C9 (Homo sapiens) (P11712 whole entry, looked up): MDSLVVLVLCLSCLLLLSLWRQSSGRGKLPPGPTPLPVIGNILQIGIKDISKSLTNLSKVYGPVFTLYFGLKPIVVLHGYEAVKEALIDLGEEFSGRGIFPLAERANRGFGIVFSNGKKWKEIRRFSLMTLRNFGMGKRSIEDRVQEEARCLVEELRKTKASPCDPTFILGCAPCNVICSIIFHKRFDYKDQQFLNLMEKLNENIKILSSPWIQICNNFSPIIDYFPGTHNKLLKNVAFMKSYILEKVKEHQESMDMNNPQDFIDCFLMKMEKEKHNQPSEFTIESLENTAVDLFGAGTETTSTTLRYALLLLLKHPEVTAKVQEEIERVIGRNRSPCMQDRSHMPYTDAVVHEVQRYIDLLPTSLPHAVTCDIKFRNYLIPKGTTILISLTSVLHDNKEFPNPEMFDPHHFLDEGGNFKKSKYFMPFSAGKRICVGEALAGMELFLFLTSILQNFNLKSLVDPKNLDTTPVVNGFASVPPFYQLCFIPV
# Sequence of Cytochrome P450 2D6 (Homo sapiens) (P10635 whole entry, looked up): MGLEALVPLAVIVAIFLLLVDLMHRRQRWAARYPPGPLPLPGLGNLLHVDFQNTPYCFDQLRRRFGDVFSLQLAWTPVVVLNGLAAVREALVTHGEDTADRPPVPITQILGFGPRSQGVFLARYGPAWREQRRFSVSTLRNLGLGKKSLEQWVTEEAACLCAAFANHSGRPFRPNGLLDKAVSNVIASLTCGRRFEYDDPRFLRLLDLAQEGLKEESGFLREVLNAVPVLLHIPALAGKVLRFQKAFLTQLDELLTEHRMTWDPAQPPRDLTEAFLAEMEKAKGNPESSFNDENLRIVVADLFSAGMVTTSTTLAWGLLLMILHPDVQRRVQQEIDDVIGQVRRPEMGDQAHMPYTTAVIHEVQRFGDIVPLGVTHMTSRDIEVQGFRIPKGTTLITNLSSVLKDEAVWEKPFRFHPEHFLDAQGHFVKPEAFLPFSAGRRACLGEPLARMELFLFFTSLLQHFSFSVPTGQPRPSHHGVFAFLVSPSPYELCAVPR
smiles,measurement,setting,value
Nc1ccc([N+](=O)[O-])cc1,outcome,[1],inactive
same,Potency,[2],inactive
same,Potency,[3],inactive
same,outcome,[4],inactive
same,Potency,[5],inactive
same,Potency,[6],inactive
same,Potency,[7],inactive
CC1=NN=C(c2ccc(N)cc2)c2cc3c(cc2C1)OCO3,outcome,[8],inactive
same,Potency,[9],1.26 µM (active)
same,outcome,[10],inactive
same,Potency,[11],7.94 µM (active)
same,Potency,[12],inactive
same,outcome,[13],inactive
same,outcome,[14],inactive
O=[N+]([O-])c1c(Cl)c(Cl)cc(Cl)c1Cl,outcome,[1],inactive
same,Potency,[2],inactive
same,Potency,[3],inactive
same,outcome,[4],inactive
same,Potency,[5],inactive
same,Potency,[6],inactive
same,Potency,[7],inactive
O=C(O)C(Cl)Cl,outcome,[1],inactive
same,Potency,[2],inactive
same,Potency,[3],inactive
same,outcome,[4],inactive
same,Potency,[5],inactive
same,Potency,[6],inactive
same,Potency,[7],inactive
CCCCC(CC)COC(=O)c1ccccc1C(=O)OCC(CC)CCCC (centres undefined),outcome,[1],inactive
same,Potency,[3],inactive
same,outcome,[4],inactive
same,Potency,[5],inactive
same,Potency,[6],inactive
same,Potency,[7],inactive
CC(=O)[O][Hg][c]1ccccc1,outcome,[1],inactive
same,Potency,[15],inactive
same,Potency,[3],501 nM (active)
same,outcome,[16],inactive
same,Potency,[5],5.01 µM (active)
same,Potency,[6],6.31 µM (active)
same,Potency,[7],3.16 µM (active)
Nc1ccc(Cl)cc1,outcome,[1],inactive
same,Potency,[2],inactive
same,Potency,[3],inactive
same,outcome,[4],inactive
same,Potency,[5],inactive
same,Potency,[6],inactive
same,Potency,[7],inactive
COc1ccc(C(c2ccc(OC)cc2)C(Cl)(Cl)Cl)cc1,outcome,[1],inactive
same,Potency,[2],inactive
same,Potency,[15],inactive
same,Potency,[3],inactive
same,outcome,[16],inactive
same,outcome,[4],inactive
same,Potency,[5],inactive
same,Potency,[6],inactive
same,Potency,[7],inactive
CCCN1CCO[C@@H]2c3cc(O)ccc3OC[C@H]21,outcome,[8],inactive
same,outcome,[10],inactive
same,Potency,[17],inactive
same,Potency,[11],inactive
same,Potency,[12],inactive
same,outcome,[13],inactive
same,outcome,[14],inactive
COc1ccc2c(c[n+](C)c3c4cc5c(cc4ccc23)OCO5)c1OC,outcome,[8],inactive
same,outcome,[10],inactive
same,Potency,[17],11.2 µM (active)
same,Potency,[18],2 µM (active)
same,Potency,[12],35.5 µM (active)
same,outcome,[13],inactive
same,outcome,[14],inactive
O=C(N[C@H]1CN2CCC1CC2)c1ccc(Cl)cc1,Potency,[2],inactive
COc1cc2c(cc1OC)[C@@H]1C(=O)c3ccc4c(c3O[C@@H]1CO2)C=CC(C)(C)O4,outcome,[10],inactive
same,Potency,[19],63.1 nM (active)
same,Potency,[11],5.01 µM (active)
COc1ccc(C(=O)c2c(C)n(CCN3CCOCC3)c3cc(I)ccc23)cc1,Potency,[2],5.01 µM (active)
same,outcome,[10],inactive
CCCN1CCO[C@@H]2c3cc(O)ccc3OC[C@@H]21,outcome,[10],inactive
CC(C)c1ccc2c(c1)c(SC(C)(C)C)c(CC(C)(C)C(=O)O)n2Cc1ccc(Cl)cc1,Potency,[9],6.31 µM (active)
same,outcome,[10],inactive
O=C(O)Cc1cnc[nH]1,outcome,[8],inactive
same,outcome,[10],inactive
same,activation,[20],7.21%
same,Potency,[12],inactive
same,outcome,[13],inactive
same,outcome,[14],inactive
c1ccc(CCCN2CCN(CCOC(c3ccccc3)c3ccccc3)CC2)cc1,outcome,[8],inactive
same,Potency,[12],8.91 µM (active)
same,outcome,[13],inactive
same,outcome,[14],inactive
CNCCc1ccc(O)c(O)c1,outcome,[8],inactive
same,Potency,[12],inactive
same,outcome,[13],inactive
same,outcome,[14],inactive
C[C@@H]1O[C@H](C[N+](C)(C)C)C[C@H]1O,outcome,[8],inactive
same,Potency,[17],inactive
same,Potency,[12],inactive
same,outcome,[13],inactive
same,outcome,[14],inactive
